Measured values as given in PubChem BioAssay (NCI).
Several values for one entry are separate records, joined by “and”; a condition that tells them apart may be missing. Equal values may be shown once. This is part of a sample that, as a whole, favours compounds with a hit. Of some 83,000 tested, about 20% had one in any assay.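 The test compound was applied at a single concentration to cells in 96-well plates for 48 hours, and percent growth was recorded.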 Unmarked numbers belong to inactive results. Activity calls are given as the source filed them. Rule for the calls: active = growth percent below 10; inactive = the rest.

test system: HL-60(TB) leukemia; assay: NCI-60 one-dose screen, 48 h (100 = growth as untreated, 0 = no growth, -100 = all killed); settings: 10 µM unless noted

SMILES	growth
O=S(=O)(NCCNc1nccc(-c2c(-c3cccc(F)c3)nc3occn23)n1)c1cccc2ccccc12	51.9%
OC(CNC1CCCC1)Cn1c2ccccc2c2ccccc21 (centres undefined)	-47.3% (active)
CC(c1ccccn1)C(C)(O)C(C)c1ccccn1 (centres undefined)	69.8%
COc1ccc2nc(NC(=O)CN3CCn4c(nnc4C(F)(F)F)C3)sc2c1	103%
CCc1cccc(CC)c1NC(=O)c1sc2nc3c(cc2c1N)CCCC3	41%
CCN1C(=O)N(CC)C2C1NN=c1s/c(=C\c3ccc(Cl)cc3Cl)c(=O)n12 (centres undefined)	-52.1% (active)
Clc1ccc(NC(Nc2ccc(Cl)cc2)C(Cl)(Cl)Cl)cc1	93.3% and 83.6%
COC(=O)c1cc(=O)nc(N/N=C/c2ccco2)s1	116%
O=C(NCCCCNC(=O)OCc1ccc2c(Cl)cc(Cl)c(O)c2n1)OCc1ccc2c(Cl)cc(Cl)c(O)c2n1	-49.2% (active)
CC[C@]12C=CCN3CC[C@@]4(c5ccc(OC)cc5N(C)[C@H]4[C@@](O)(C(=O)OC)[C@@H]1OC(=O)CCC(=O)N[C@H](Cc1c[nH]c4ccccc14)C(=O)OC)[C@@H]32	-25% [100 µM] (active)
O=C(/C=C/c1cn(-c2ccccc2)nc1-c1ccc([N+](=O)[O-])cc1)c1ccc(Cl)cc1	69.1%
Cc1cc(C(=O)O)c(N)c(C)n1	102%
COc1cc2c(O)n(CCCn3ccnc3)c3c4cnc5cccc(c(=O)c3c2cc1OC)c54	6.68% (active)
CCN1CCN(Cc2cn(CC(=O)Nc3ccc4c(ccn4Cc4ccccc4)c3)nn2)CC1	95.5%
CN(C)CCNc1cc(-c2ccccc2)nc2ccccc12	-17.7% (active)
COc1cc(NC(=O)COc2ccccc2)c(C(N)=O)cc1OC	-11.7% (active)
O=C(O)c1cn(C2CC2)c2cc(N3CCN(C(=O)c4cc(-c5ccc(Cl)cc5)nc5ccccc45)CC3)c(F)cc2c1=O	101%
Cc1c(-c2noc(-c3ccc([N+](=O)[O-])cc3)n2)no[n+]1[O-]	102%
Brc1ccc2c(c1)CN(C1CCCCC1)CO2	106%
O=C1CSC(c2ccccc2Cl)N1c1nnc(Cn2cnnc2)o1 (centres undefined)	-17.3% (active)

SMILES	growth
O=C1C(Cl)=C(Nc2ccc(Nc3ccccc3)c(NC3=C(Cl)C(=O)c4ccccc4C3=O)c2)C(=O)c2ccccc21	61.6%
COc1cccc(NC(=O)[C@H](C(C)C)n2c(=O)[nH]c3ccccc3c2=O)c1	86.2%
Fc1ccc(-n2cc(COc3ncnc4sc5c(c34)CCCC5)nn2)cc1Cl	101%
COc1ccc(/C=C/C(=O)Nc2cccnc2Nc2ccc(F)cc2)cc1	84.3%
CCN(CC)CCCNc1ccc(Nc2ccc(OC)cc2)cc1	-48.7% (active)
O=C(N/N=C1\c2ccccc2-c2cccc(C(=O)O)c21)c1ccc(O)cc1	103%
Cc1[nH]c(C(=O)Nc2ccc(C(=O)N3CCN(c4cc5c(cc4F)c(=O)c(C(=O)O)cn5C4CC4)CC3)cc2OC(C)C)c(Cl)c1Cl	92.7%
COC(=O)[C@H]1[C@H](OC)[C@@H](OC(=O)/C=C/c2ccncc2)CC2CN3CCc4c([nH]c5cc(OC)ccc45)[C@@H]3C[C@@H]21 (some centres undefined)	28.6%
Cc1ccc(C(=O)c2ccc(C)cc2)cc1	92.5% and 98.6%
CN1CCN(C(=O)[C@]23CCC(C)(C)C[C@@H]2C2=CC[C@@H]4[C@@]5(C)Cc6c([nH]c7ccccc67)C(C)(C)[C@@H]5CC[C@@]4(C)[C@]2(C)CC3)CC1	76.7%
COc1ccc2c(c1)C(C)Cc1c(N(C)C)ncnc1N2C (centres undefined)	-4.85% (active)
Nc1nc2c(c3cnccc13)C(c1cccc(Br)c1)Cc1cnccc1-2 (centres undefined)	3.01% (active)
COc1cccc(C2CC(c3cc(OC)c(OC)c(OC)c3)=NN2)c1 (centres undefined)	55.1%
CC(=O)OCc1nc(C#N)c(N(C)C)o1	97.5%
CCN(CC)C(=S)SC(SC(=S)N(CC)CC)C(=O)c1nnn(-c2ccc([N+](=O)[O-])cc2)c1C	82.4%
COc1ccc2c(c1)OC1=C(C(=O)OC1)C2c1cc(OC)c2c(c1)OCCO2 (centres undefined)	-29.2% (active)
Nc1ncnc2c1ncn2C1CC(O)C(CO)O1 (centres undefined)	79.7% and 95.3%
COC(=O)c1ccccc1C(=O)c1c(C)cc(C)cc1C	84.6%
CC(O)c1cnc(/C=C2\SC(=S)N(Cc3ccccc3)C2=O)s1 (centres undefined)	20.4%
